# Publication PMC11062922 (Nature Chemical Biology, 2023)
# Where two headings read alike, the source gives them in different places.
# Assays:
# Set-up in all cases: species or system human, MV4-11 + K-562 + COLO205 + SK-N-BE2 + OVCAR-8
# DYRK1A = settings: read-out: apparent Kd; compound concentrations:100 nM and 1000 nM (sheet 'Samples'); n = 1
# EIF2AK1 = settings: read-out: apparent Kd; compound concentrations:100 nM and 1000 nM (sheet 'Samples'); n = 1
# IRAK3 = settings: read-out: apparent Kd; compound concentrations:100 nM and 1000 nM (sheet 'Samples'); n = 1
# OPA1 = settings: read-out: apparent Kd; compound concentrations:100 nM and 1000 nM (sheet 'Samples'); n = 1
# PIK3CD = settings: read-out: apparent Kd, n = 1
# DJA1 = test system: T1, DJA1; settings: read-out: apparent Kd, compound concentrations: 100 nM and 1000 nM (sheet 'Samples'), n = 1
# T1 construct: gene DNAJA1
# NNT = settings: read-out: apparent Kd; compound concentrations: 100 nM and 1000 nM (sheet 'Samples'), CATDS: 0.29413941723105502; n = 1
# PDXK = settings: read-out: apparent Kd, compound concentrations: 100 nM and 1000 nM (sheet 'Samples'), n = 1
# DYNC1LI1 = settings: read-out: apparent Kd, n = 1
# GALK1 = settings: read-out: apparent Kd; compound concentrations:100 nM and 1000 nM (sheet 'Samples'); n = 1
# MAP3K1 = settings: read-out: apparent Kd; compound concentrations:100 nM and 1000 nM (sheet 'Samples'); n = 1
# MAP4K5 = settings: read-out: apparent Kd; compound concentrations:100 nM and 1000 nM (sheet 'Samples'); n = 1
# NUAK2 = settings: read-out: apparent Kd; compound concentrations:100 nM and 1000 nM (sheet 'Samples'); n = 1
# SLK = settings: read-out: apparent Kd; compound concentrations:100 nM and 1000 nM (sheet 'Samples'); n = 1
# STK10 = settings: read-out: apparent Kd; compound concentrations:100 nM and 1000 nM (sheet 'Samples'); n = 1
# EGFR = settings: read-out: apparent Kd; compound concentrations: 100 nM and 1000 nM (sheet 'Samples'), CATDS: 1; n = 1
# DDR2 = settings: read-out: apparent Kd; compound concentrations: 100 nM and 1000 nM (sheet 'Samples'), CATDS: 0.27583033516959499; n = 1
# PIP4K2C = settings: read-out: apparent Kd; compound concentrations: 100 nM and 1000 nM (sheet 'Samples'), CATDS: 0.290600345689909; n = 1
# RIPK2 = settings: read-out: apparent Kd; compound concentrations: 100 nM and 1000 nM (sheet 'Samples'), CATDS: 0.517215300479827; n = 1
# DHCR24 = settings: read-out: apparent Kd; compound concentrations:100 nM and 1000 nM (sheet 'Samples'); n = 1
# MCM5 = settings: read-out: apparent Kd; compound concentrations:100 nM and 1000 nM (sheet 'Samples'); n = 1
# GSK3A = settings: read-out: apparent Kd, compound concentrations: 100 nM and 1000 nM (sheet 'Samples'), n = 1
# GSK3B = settings: read-out: apparent Kd, compound concentrations: 100 nM and 1000 nM (sheet 'Samples'), n = 1
# MYLK3 = settings: read-out: apparent Kd; compound concentrations: 100 nM and 1000 nM (sheet 'Samples'), CATDS: 9.6792260241437694E-2; n = 1
# PRKCD = settings: read-out: apparent Kd; compound concentrations: 100 nM and 1000 nM (sheet 'Samples'), CATDS: 9.5557824797396607E-2; n = 1
# PRKCQ = settings: read-out: apparent Kd; compound concentrations: 100 nM and 1000 nM (sheet 'Samples'), CATDS: 0.104256233520078; n = 1
# PTK6 = settings: read-out: apparent Kd; compound concentrations: 100 nM and 1000 nM (sheet 'Samples'), CATDS: 0.387863257787184; n = 1
# TNK2 = settings: read-out: apparent Kd; compound concentrations: 100 nM and 1000 nM (sheet 'Samples'), CATDS: 0.62096450214514598; n = 1
# ILK = settings: read-out: apparent Kd; compound concentrations: 100 nM and 1000 nM (sheet 'Samples'), CATDS: 0.13612875725697299; n = 1
# NQO2 = settings: read-out: apparent Kd; compound concentrations: 100 nM and 1000 nM (sheet 'Samples'), CATDS: 0.173411525016403; n = 1
# DDR1 = settings: read-out: apparent Kd; compound concentrations:100 nM and 1000 nM (sheet 'Samples'); n = 1
# MAPK14 = settings: read-out: apparent Kd; compound concentrations:100 nM and 1000 nM (sheet 'Samples'); n = 1
# MAPKAPK2 = settings: read-out: apparent Kd; compound concentrations:100 nM and 1000 nM (sheet 'Samples'); n = 1
# TTN = settings: read-out: apparent Kd; compound concentrations: 100 nM and 1000 nM (sheet 'Samples'), CATDS: 0.51725800618074103; n = 1
# RET = settings: read-out: apparent Kd; compound concentrations:100 nM and 1000 nM (sheet 'Samples'); n = 1
# [1] = compound concentrations:100 nM and 1000 nM (sheet 'Samples')
structure (smiles),measurement,setting,value
COc1ccc(-c2oc3ncnc(N)c3c2-c2ccc(OC)cc2)cc1 [SB-589132],potency estimated from few doses,DYRK1A,1.95 µM
same,potency estimated from few doses,EIF2AK1,2.27 µM
same,potency estimated from few doses,IRAK3,1.12 µM
same,potency estimated from few doses,OPA1,1.86 µM
same,potency estimated from few doses,PIK3CD; [1],0.151 µM
CC(C)c1[nH]nc2c1N=C(c1ccccc1Cl)c1cc([N+](=O)[O-])ccc1N2 [RO0274710-000],potency estimated from few doses,DJA1; CATDS: 0.40583373860109201,0.864 µM
same,potency estimated from few doses,NNT,1.64 µM
same,potency estimated from few doses,PDXK; CATDS: 0.31885839544215799,1.37 µM
C[C@@H](Oc1cc(-n2cnc3cc(-c4ccncc4)ccc32)sc1C(N)=O)c1ccccc1Cl [GSK479719A],potency estimated from few doses,DYNC1LI1; [1],1.56 µM
same,potency estimated from few doses,GALK1,0.986 µM
same,potency estimated from few doses,MAP3K1,0.0912 µM
same,potency estimated from few doses,MAP4K5,2.27 µM
same,potency estimated from few doses,NUAK2,1.16 µM
same,potency estimated from few doses,SLK,0.51 µM
same,potency estimated from few doses,STK10,0.142 µM
CCNC(=O)O[C@H]1CN[C@H](C#Cc2cc3ncnc(Nc4ccc(OCc5cccc(F)c5)c(Cl)c4)c3s2)C1 [GSK192082A],potency estimated from few doses,EGFR,0.177 µM
CS(=O)(=O)CCNCc1ccc(-c2ccc3ncnc(Nc4ccc(OCc5ccccc5)cc4)c3c2)o1.Cl [GW458787A],potency estimated from few doses,EGFR,0.0342 µM
CNC(=O)c1cncc(/C=C/c2c(C)cccc2C)c1 [GW445012X],potency estimated from few doses,DDR2,2.06 µM
same,potency estimated from few doses,PIP4K2C,1.8 µM
same,potency estimated from few doses,RIPK2,0.587 µM
O=C1NC(=O)C(N2CCc3ccccc32)=C1c1cccc(Cl)c1 [SB-408010],potency estimated from few doses,DHCR24,1.9 µM
same,potency estimated from few doses,MCM5,1.58 µM
Cn1cc(C2=C(c3cn(C)c4ccc(N)cc34)C(=O)NC2=O)c2ccccc21 [RO0317365-000],potency estimated from few doses,DJA1; CATDS: 0.11913722870337901,1.12 µM
same,potency estimated from few doses,"DYNC1LI1; compound concentrations: 100 nM and 1000 nM (sheet 'Samples'), CATDS: 9.8378875134037994E-2",1.88 µM
same,potency estimated from few doses,GSK3A; CATDS: 0.15388620061227101,0.637 µM
same,potency estimated from few doses,GSK3B; CATDS: 0.158803622599584,0.598 µM
same,potency estimated from few doses,MYLK3,1.97 µM
same,potency estimated from few doses,"PIK3CD; compound concentrations: 100 nM and 1000 nM (sheet 'Samples'), CATDS: 0.44284718560289399",0.113 µM
same,potency estimated from few doses,PRKCD,2.06 µM
same,potency estimated from few doses,PRKCQ,1.58 µM
CS(=O)(=O)CCN(CC#N)Cc1ccc(-c2ccc3ncnc(Nc4ccc(OCc5cccc(F)c5)c(Cl)c4)c3c2)o1 [GW616030X],potency estimated from few doses,EGFR,0.244 µM
COc1cc(N2CCN(C)CC2)ccc1Nc1ncc2c(n1)N(C)c1ccccc1C(=O)N2 [XMD8-87],potency estimated from few doses,DJA1; CATDS: 0.207840847551445,1.71 µM
same,potency estimated from few doses,PTK6,0.123 µM
same,potency estimated from few doses,TNK2,0.0475 µM
Cn1cc(C2=C(c3cn(C)c4ncccc34)C(=O)NC2=O)c2ccccc21 [RO0271528-000],potency estimated from few doses,DJA1; CATDS: 0.169109962216623,1.33 µM
same,potency estimated from few doses,GSK3A; CATDS: 0.18190367371529301,1.15 µM
same,potency estimated from few doses,GSK3B; CATDS: 0.17248189014097001,1.28 µM
same,potency estimated from few doses,ILK,2.17 µM
same,potency estimated from few doses,NQO2,1.26 µM
same,potency estimated from few doses,PDXK; CATDS: 0.17608898897019801,1.23 µM
CCN1CCN(Cc2ccc(C(=O)Nc3ccc(C)c(Oc4ccc5c(c4)CC(=O)N5)c3)cc2C(F)(F)F)CC1.Cl.Cl [DDR1-in-1],potency estimated from few doses,DDR1,0.363 µM
same,potency estimated from few doses,MAPK14,0.958 µM
same,potency estimated from few doses,MAPKAPK2,0.858 µM
Nc1nccc2scc(-c3ccc4c(c3)CCN4C(=O)Cc3cc(F)ccc3F)c12 [GSK2587663A],potency estimated from few doses,DJA1; CATDS: 0.21507760056604699,1.09 µM
same,potency estimated from few doses,"PIK3CD; compound concentrations: 100 nM and 1000 nM (sheet 'Samples'), CATDS: 0.41369424364853202",0.127 µM
same,potency estimated from few doses,TTN,0.0832 µM
O=C(O[C@H]1CN[C@H](C#Cc2cc3ncnc(Nc4ccc(OCc5cccc(F)c5)c(Cl)c4)c3s2)C1)N1CCOCC1 [GW869810X],potency estimated from few doses,EGFR,0.0722 µM
Cl.c1ccc(Cn2ncc3cc(Nc4ncnc5ccccc45)ccc32)cc1 [GW273749A],potency estimated from few doses,EGFR,0.0254 µM
COC(=O)Nc1nc2ccc(Oc3ccc(NC(=O)Nc4cc(C(F)(F)F)ccc4F)cc3)cc2[nH]1.Cl [GW654607A],potency estimated from few doses,DDR1,2.14 µM
same,potency estimated from few doses,RET,0.64 µM
